# Sampled rows, rich in hits. Any-hit rate of the full collection: about 1.2%.
# TrxR1 inh – blocks rat thioredoxin reductase 1; O89049; recombinant rTrxR1, NADPH fluorescence consumption, selenite substrate; Potency, µM (highest dose often 114 µM), for inactives: at the highest dose activity change, negative = inhibition, usual class: inhibitors; actives 1% (n = 390,000); AID 588453; note: potency is the fitted concentration of half-maximal effect; % is set by controls: 0 for no effect and ±100 for the full control effect; nearly all actives have a fitted effect of over 65% in size
#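 Rat TrxR1 (90 nM in the dispensed reagent) was pre-reduced with 400 uM NADPH for 5 min at room temperature, then incubated with compound for 15 min. After 400 uM selenite was added, NADPH fluorescence (Ex 340/Em 450 nm) was followed for 8 min.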
# GLS inh – blocks human kidney-isoform glutaminase activity. O94925. GLS enzymatic activity, qHTS titration. Potency, µM (series often up to 45.5 µM), for inactives: at the top dose activity change, negative = inhibition, hits mostly inhibitors. actives 0.21% (n = 410,000); note: potency is the fitted concentration of half-maximal effect; % is set by controls: 0 for no effect and ±100 for the full control effect
# Target sequence (O94925 whole entry, looked up, canonical isoform): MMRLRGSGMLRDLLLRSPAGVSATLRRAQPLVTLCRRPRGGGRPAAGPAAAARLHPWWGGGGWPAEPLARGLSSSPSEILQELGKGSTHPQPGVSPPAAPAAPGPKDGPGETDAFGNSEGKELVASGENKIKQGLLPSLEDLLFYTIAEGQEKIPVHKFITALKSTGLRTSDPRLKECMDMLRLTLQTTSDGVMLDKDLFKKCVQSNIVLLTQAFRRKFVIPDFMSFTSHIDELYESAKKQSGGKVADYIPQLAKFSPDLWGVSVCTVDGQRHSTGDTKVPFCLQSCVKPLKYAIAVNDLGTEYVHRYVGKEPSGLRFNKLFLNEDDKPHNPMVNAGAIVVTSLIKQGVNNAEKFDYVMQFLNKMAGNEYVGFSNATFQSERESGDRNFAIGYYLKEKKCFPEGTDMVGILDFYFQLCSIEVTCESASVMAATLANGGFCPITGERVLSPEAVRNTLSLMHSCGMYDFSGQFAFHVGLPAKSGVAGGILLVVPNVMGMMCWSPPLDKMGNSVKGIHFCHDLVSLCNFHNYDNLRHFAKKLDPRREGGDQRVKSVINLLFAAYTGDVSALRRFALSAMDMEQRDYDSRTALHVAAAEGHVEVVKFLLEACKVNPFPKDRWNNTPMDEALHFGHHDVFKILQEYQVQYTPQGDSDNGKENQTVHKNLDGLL
#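 Two-point fluorescence kinetic (t0, 30 min RT) for hKGA; glutamate detected via glutamate oxidase–HRP–Amplex Red. Substrate: 1 mM L-glutamine solution; buffer 45 mM KH2PO4, pH 8.2.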
# TrxR1 substrate – substrates of rat thioredoxin reductase 1; Potency, µM (series often up to 114 µM), without a hit: at the top dose activity change, negative = substrate turnover; O89049; actives 0.01% (n = 390,000); purified TrxR1 substrate turnover, NADPH consumption readout; note: potency is the fitted concentration of half-maximal effect; % is set by controls: 0 for no effect and ±100 for the full control effect; nearly all actives have a fitted effect of over 50% in size
#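 Rat TrxR1, dispensed at 90 nM, was prereduced with 400 uM NADPH (final) for 5 min at ~22 deg C, then incubated with compound 15 min before 400 uM selenite. A first-read NADPH fluorescence drop versus no-compound background flagged substrates.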
# IDH1 R132H inh – human IDH1 R132H inhibition; actives 0.093% (n = 390,000); Potency, µM (highest dose often 76.6 µM), inactives show top-dose activity change, negative = inhibition, hits mostly inhibitors; O75874; IDH1-R132H enzyme, NADPH consumption, diaphorase/resazurin fluorescence; AID 602179; note: potency is the fitted concentration of half-maximal effect; % is set by controls: 0 for no effect and ±100 for the full control effect; nearly all actives have a fitted effect of over 65% in size
#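 IDH1-R132H (0.5 ug/mL) preincubated 30 min with compound, then NADPH (0.016 mM) and alpha-KG (2 mM) added; 80 min at RT, pH 7.5. Remaining NADPH coupled via diaphorase/resazurin to fluorescence (540/590 nm); concentration-response curves normalized to no-enzyme control.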
# Resorufin autofl – interferes with resorufin fluorescence in IDH1 counter-screen; shares compounds with IDH1 R132H inh; Resorufin detection reagent fluorescence interference, cell-free; inhibition of signal, % at 51.2 µM; 750 tested, under 10 active;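 note: 0% = wells with normal resorufin and full inhibition = wells lacking resorufin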
# WT IDH1 inh – wild-type IDH1 (human) inhibition counterscreen | shares compounds with IDH1 R132H inh | WT IDH1 enzyme, NADPH diaphorase/resazurin fluorescence | Potency, µM (highest dose often 115 µM), for the others: at the highest dose activity change, negative = inhibition, usual class: inhibitors | actives 9% (n = 750) | AID 623995;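 note: potency is the fitted concentration of half-maximal effect; 0% = full WT IDH1 enzyme control and full inhibition = no enzyme wells; nearly all actives have a fitted effect of over 55% in size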
# IDH1 R132H conf – mutant IDH1 (human) inhibition, confirmed | shares compounds with IDH1 R132H inh | IDH1 R132H enzyme, NADPH diaphorase/resazurin fluorescence | Potency, µM (doses to about 76.6 µM), without a hit: top-dose activity change, negative = inhibition, hits mostly inhibitors | actives 83% (n = 750); note: potency is the fitted concentration of half-maximal effect; nearly all actives have a fitted effect of over 50% in size
# Starred values were filed as active, the others as inactive; ? = inconclusive; / = not tested or not shown; [ ] = remark or other dose. Calls come from the whole dose curve; as a rule, active = well fitted curve in the direction sought with a large enough effect; inconclusive = small, poorly fitted or top-dose-only effect, or another doubt; inactive = no such curve, though single readings can be large; an effect the other way counts as inactive or inconclusive.
SMILES,TrxR1 inh,GLS inh,TrxR1 substrate,IDH1 R132H inh,Resorufin autofl,WT IDH1 inh,IDH1 R132H conf
CCc1c(C)c2cc3c(c(C)c2oc1=O)OCN(CCc1ccc(OC)c(OC)c1)C3,?,-1%,526%,-10%,/,/,/
Cc1ccc(CNC(=O)CCCCCn2c(=O)c3sccc3n(CC(=O)N(C)c3ccccc3)c2=O)cc1,18%,-2%,3%,/,/,/,/
Cc1ccc(S(=O)(=O)N=Nc2c(O)[nH]c3ccccc23)cc1C,-17%[57.1 µM],14%,-6%[57.1 µM],46µM*,1,217%,45µM*
Cc1nn(-c2ccccn2)c2c1-c1nc(N)sc1CC2,?,/,-19%,/,/,/,/
CN(Cc1ccncc1)C1CC(=O)N(c2ccc(Cl)cc2)C1=O (stereo not drawn),13%[57.1 µM],-4%,-9%,-5%,/,/,/
O=C(NCc1ccco1)C1Cc2c(-c3cccc(F)c3)ccnc2O1 (stereo not drawn),/,-5%,/,/,/,/,/
CCOC(=O)c1ccc(NC(=O)c2nc(SC(C)C)ncc2Cl)cc1,9%,-10%,-1%,-3%,/,/,/
CC(=O)Nc1ccc(C2=NNC(=NCC3CCCO3)SC2)cc1 (stereo not drawn),-1%,4%,-2%,?,-5,364%,45µM*
COc1ccc(CN(CCC(c2ccccc2)c2ccc(OC(C)C)cc2)C(=O)CCl)cc1OC (stereo not drawn),?,-10%,-7%,?,-7,-17%,7.9µM*
CC(C)(C)n1ncc2c(=O)n(Cc3cccc(-c4cccs4)c3)cnc21,18%,/,-5%,/,/,/,/
O=C(NCCc1ccc(Cl)cc1)c1cnc2sc(N3CCCCC3)nn2c1=O,19%[57.1 µM],-28%,12%[57.1 µM],-4%,/,/,/
CCSc1nc2c([nH]c3ccccc32)c(=O)n1-c1ccc(F)cc1,6%[57.1 µM],3%,0%[57.1 µM],7%,/,/,/
Cc1ccc(C(C(=O)NC2CCCC2)N(C(=O)Cc2cccs2)c2ccc(C)c(C)c2)o1 (stereo not drawn),-4%,-20%,6%[57.1 µM],5.2µM*,-1,4%,4.5µM*
CC(=O)Nc1c(C)nn(-c2ccccc2)c1N1CCC(C(=O)NCc2ccc(Cl)cc2)CC1,9%[57.1 µM],1%,3%[57.1 µM],0%,/,/,/
NC(=O)CSc1nc2c(c(=O)n1-c1ccccc1)C1(CCCCC1)Cc1ccccc1-2,15%,5%,-1%,52µM*,-2,0%,25µM*
Cc1ccc(N(C(=O)CCC(=O)Nc2cc(C)on2)C(C(=O)NC2CCCC2)c2ccccc2)cc1 (stereo not drawn),0%,1%,0%,?,-4,-4%,22µM*
COc1ccc(N(C(=O)Cc2cccs2)C(C(=O)NC2CCCCC2)c2cccn2C)cc1 (stereo not drawn),4%,13%,-1%,?,-3,15%,40µM*
CCc1ccccc1NC(=O)C(CC)Sc1ncnc2c1sc1ccccc12 (stereo not drawn),14%[57.1 µM],-1%,0%[57.1 µM],-12%,/,/,/
O=C1/C(=C\c2ccc(Cl)c(Cl)c2)CN(C(=O)CCN2CCOCC2)C/C1=C/c1ccc(Cl)c(Cl)c1,1.4µM*,-10%,11%[57.1 µM],?,-4,-4%,28µM*
COc1ccc(/C=C2/CCCC(CN(C)C)C2=O)cc1 (stereo not drawn),?,50%,5%[57.1 µM],2%,/,/,/
CC(=O)c1cccc(N(C(=O)CS(=O)CC(=O)Nc2ccc(F)cc2)C(C(=O)NC2CCCCC2)c2ccc(C)o2)c1 (stereo not drawn),?,8%,-14%,?,0,1%,16µM*
